# Ba/F3 V617F tox – reduce viability of Ba/F3 cells dependent on JAK2V617F; actives 1.1% (n = 220,000); inhibition, % at 5.6 µM; Ba/F3 EpoR-JAK2V617F viability, ATP luminescence;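 active = inhibition above the campaign mean plus 3 SD over all tested compounds, cut at about 24% in these data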;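 also: cytokine-independent growth of Ba/F3 cells driven by EpoR plus mutant JAK2; 0% = DMSO-treated cells and 100% = JAK inhibitor I control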
# DNA FID counter – displaces DNA intercalator in HCV helicase counter-screen. inhibition, % at 7.9 µM. DNA fluorescent intercalator displacement, fluorescence. AID 1845. actives 0.17% (n = 290,000); in the data active = inhibition above about 37%;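 also: 0% = vehicle and 100% = reference compound; higher means more ethidium bromide displaced from hairpin DNA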
# GPR7 antagonist – antagonists of human GPR7 (neuropeptides B/W receptor 1) | actives 1.1% (n = 290,000) | inhibition, % at 4.4 µM | GPR7-expressing cells, fluorescence antagonist assay | P48145; in the data active = inhibition above about 16%, passing the limit was not always enough;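 also: cells stimulated with the agonist NPW; 0% = agonist with vehicle and 100% = vehicle without agonist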
# Target sequence (P48145 whole entry, looked up): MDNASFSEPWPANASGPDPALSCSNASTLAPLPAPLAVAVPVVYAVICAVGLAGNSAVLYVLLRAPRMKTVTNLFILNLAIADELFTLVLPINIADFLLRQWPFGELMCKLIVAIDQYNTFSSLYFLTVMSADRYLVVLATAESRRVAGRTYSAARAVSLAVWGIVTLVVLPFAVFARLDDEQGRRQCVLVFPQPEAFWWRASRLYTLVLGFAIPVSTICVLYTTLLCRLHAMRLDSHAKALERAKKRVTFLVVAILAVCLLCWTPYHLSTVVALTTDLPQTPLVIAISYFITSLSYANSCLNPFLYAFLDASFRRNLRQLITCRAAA
# KLF5 inh – inhibitors of KLF5 expression. DLD-1 KLF5 promoter-luciferase reporter, luminescence. inhibition, % at 5 µM. actives 0.23% (n = 290,000);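 active = inhibition above a per-plate limit of that plate's mean compound inhibition plus 3 SD, cut at about 60% in these data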;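 also: 0% = DMSO wells and 100% = LY294002 at 200 µM; higher means less KLF5 promoter-driven luciferase light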
# BaF3 parental – parental Ba/F3 viability inhibition as JAK2V617F counter-screen. AID 1486. inhibition, % at 5.6 µM. CellTiter-Glo ATP luminescence. actives 1.1% (n = 220,000);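 active = inhibition above a per-campaign cutoff, the mean inhibition of all tested compounds plus 3 SD, cut at about 27% in these data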;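 also: 0% = DMSO wells and 100% = JAK Inhibitor I control wells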
# IEC-6 tox – counter-screen for KLF5 inhibitors: cytotoxicity in IEC-6 cells | IEC-6 cytotoxicity, luminescence viability | inhibition, % at 5 µM | actives 0.78% (n = 290,000) | AID 1825;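 also: 0% = plate median of test compound wells and 100% = cytotoxic reference compound wells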
# IEC-6 tox confirm – IEC-6 cytotoxicity, confirmation assay; shares compounds with IEC-6 tox; actives 63% (n = 1,900); IEC-6 rat intestinal epithelial viability, luminescence; AID 1907; inhibition, % at 5 µM;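 also: 0% = vehicle and 100% = reference cytotoxic drug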
# An asterisk follows results filed as active; / = no result given. Only some compounds are listed: those with a hit (about 2.6% of all), similar ones and a draw of the others. Rule as the data show it, unless noted: active = inhibition above about 22%; inactive = the rest.
SMILES,Ba/F3 V617F tox,DNA FID counter,GPR7 antagonist,KLF5 inh,BaF3 parental,IEC-6 tox,IEC-6 tox confirm
Cn1ncc2c(Nc3cccc(Cl)c3)nc(Nc3cccc(Cl)c3)nc21,2,10,-24,-17,1,-9,/
Cc1ccc(C(=O)Sc2cccccc2=O)cc1,/,-6,24,31,/,99*,101*
CC1c2cc3c(cc2CCN1C(=O)c1ccc(Br)cc1)OCCCO3 (configuration not stated),/,-47,3,7,/,39*,37*
CCN(CC)S(=O)(=O)c1cccc(-c2n[nH]c(=S)n2/N=C/c2ccc(OC)cc2)c1,3,-34,-11,-31,10,-1,/
COc1ccc(NC(=O)[C@@H](NC(=O)c2ccccc2F)C(C)C)cc1S(=O)(=O)N1CCOCC1,1,-23,-5,-27,6,-5,/
O=C(N/N=C/c1ccc(Cl)cc1)c1n[nH]c2c1CCCC2,75*,-8,11,19,71*,82*,63*
Nc1nc(Cl)nc(N(c2ccccc2)c2ccccc2)n1,1,-2,-13,0,3,8,/
COc1ccc2c(c1)C(C)=CC(C)(C)N2S(=O)(=O)c1ccc(Br)cc1,74*,-17,29*,22,69*,68*,57*
CC(=O)Nc1ccc(C(=O)OCC(=O)c2cccc([N+](=O)[O-])c2)cc1,0,4,-1,-25,2,-2,/
COc1cc2[nH]c(=S)nc(NCc3ccc(Cl)cc3)c2cc1OC,/,6,-4,1,/,30*,42*
Cc1ccccc1C(=O)/C=C1/c2ccccc2CC(C)(C)N1C,3,-33,5,-6,3,6,/
O=C(NCCNCc1ccc(F)cc1)c1ccco1,3,7,-9,-14,5,0,/
COc1cccc(CNC(=O)c2nnn(CC(=O)Nc3ccc(Br)cc3)c2N)c1,/,-19,11,0,/,34*,18
Cc1nc2c3cc(Cl)ccc3n(CCN3CCCCC3)c2s1,16,39*,22,16,36*,41*,17
O=C(c1cccnc1)n1nc(-c2ccco2)nc1NCc1cccs1,5,0,-6,-32,8,3,/
Cn1cccc1/C=C(\C#N)c1ccccc1,3,-8,-10,-1,3,7,/
OCC1(Cc2ccc(Cl)cc2)CCN(Cc2ccccc2F)CC1,2,9,-6,-4,-1,1,/
CC(C(=O)N1CCc2ccccc2C1)N1C(=O)c2ccccc2C1=O (configuration not stated),-3,-18,-6,2,-8,-7,/
CN(C)c1cccc(C(=O)N2CCCC(C(=O)c3cc(F)ccc3F)C2)c1 (configuration not stated),-1,-23,-10,-9,1,-1,/
CCN1C(=O)/C(=C\N(C)C)NC1=S,0,0,-9,-43,5,-3,/
Cc1cc(C(=O)N/N=C/c2ccc3c(c2)OCO3)c2ccccc2n1,56*,-16,5,36,52*,39*,35*
C(=N\Nc1nc(Nc2ccccc2)nc(N2CCOCC2)n1)/c1c[nH]c2ccccc12,78*,-16,-16,-34,67*,86*,97*
COc1ccc(Cc2nc(-c3ccc(NC(=O)c4cccnc4)cc3)no2)cc1,10,-3,-7,-28,0,31*,90*
Cc1c(C(=O)NC2CCCCC2)oc2ccc(F)cc12,/,-23,19,-82,/,12,/
COc1cccc(CN2C(=O)C3(C(C#N)=C(N)OC4=C3C(=O)CCC4)c3ccccc32)c1 (configuration not stated),72*,-32,-7,-9,89*,59*,54*
SMILES,Ba/F3 V617F tox,DNA FID counter,GPR7 antagonist,KLF5 inh,BaF3 parental,IEC-6 tox,IEC-6 tox confirm
COc1ccc(Nc2nc(-c3sc(C)nc3C)cs2)cc1,/,-20,1,44,/,76*,56*
Cc1ccccc1NC(=S)Nc1cccc2cnccc12,2,11,5,6,6,44*,-1
CC1CC(C)CN(CCCNC(=O)c2ccc3nc(N4CCCCC4)sc3c2)C1 (configuration not stated),/,8,-2,-114,/,27*,2
CN(C)CCCSc1nc(-c2ccccc2)nc2c1CCC2,-2,6,-5,4,-2,-1,/
CCOC(=O)N1CCN(CCC(=O)Nc2ccc(OC)cc2OC)CC1,-2,-4,-2,-28,1,-3,/
Cc1cc2oc(=O)c(CC(=O)NCCCO)c(C)c2c2occ(C(C)(C)C)c12,/,-37,-19,-44,/,-2,/
O=C(Nc1nc2ccc(F)cc2s1)C1CCN(S(=O)(=O)c2cc([N+](=O)[O-])ccc2Cl)CC1,11,7,18,-58,5,-7,/
